# From PubChem BioAssay AID504400 (The Scripps Research Institute Molecular Screening Center, 2011)
# Unmarked numbers belong to inactive results. No rule for the calls is given here.
# System: Rolipram
# Assay: CYP450 and receptor off-target profile – biochemical, Ricerca HitProfilingScreen, selectivity assay for S1P4 agonist project, late-stage follow-up (AID 504400)
# Conditions: Ricerca radioligand binding/enzyme panel plus CYP450, at 10 µM, hits give high values
smiles,measurement,value
Clc1ccc(OCCOc2ccc(Br)nc2Br)c(Cl)c1,inhibition,-3%
